Data taken from PubChem BioAssay (EPA / NIEHS).
Inconclusive results are not listed. Calls of active or inactive are those of the source. How the source made its calls: active means hit-call score of the fitted dose curve at least 0.9, where 1 is the maximum; inconclusive means response in the unintended direction; inactive means score below 0.9.

Read-out: ABC Transporter (ABCB1), ABCB1 (gene 5243)
Test: CLD_ABCB1_24hr: CellzDirect (CLD) Gene Expression Assay for ABC Transporter (ABCB1) at 24 hours (AID 2283684);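 on AC50: potency for increase in ABCB1 mRNA relative to DMSO vehicle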
Protocol: CLD_24hr is a cell-based, multiplexed-readout assay that uses hepatocyte, a human liver primary cell, with measurements taken at 24 hours after chemical dosing in a 96-well plate.CLD_ABCB1_24hr is one of 16 assay component(s) measured or calculated from the CLD_24hr assay. It is designed to make measurements of mRNA induction, a form of inducible reporter, as detected with chemiluminescence signals by Quantitative Nuclease Protection Assay (qNPA) technology.Data from the assay component CLD_ABCB1_24hr was analyzed at the endpoint, CLD_ABCB1_24hr, in the positive analysis fitting direction relative to DMSO as the negative control and baseline of activity. Using a type of inducible reporter, gain-of-signal activity can be used to understand changes in the reporter gene as they relate to the gene ABCB1. Furthermore, this assay endpoint can be referred to as a primary readout. To generalize the intended target to other relatable targets, this assay endpoint is annotated to the transporter intended target family, where subfamily is ABC transporter.
Human hepatocyte cultures were treated daily for two consecutive days with fresh dosing solutions containing appropriate concentrations of the 320 ToxCast chemicals (chemical identities were blinded to CellzDirect and other ToxCast collaborators), vehicle control (0.2% DMSO), and positive control inducers as summarized in Table 1. Due to the large number of treatment groups and chemicals examined, the ToxCast chemicals were divided into two groups (spanning two independent cultures of hepatocytes from separate donor preparations (Hu778: ToxCast plates 1 and 2; Hu776: ToxCast plates 3 and 4). Each preparation of human hepatocyte cultures was treated with respective vehicle control, medium only control, set of six positive controls/reference chemicals for the five hepatic receptor pathways, and a subset of eight of the ToxCast chemicals (indoxacarb, pyrithiobac-sodium, norflurazon, cyhalofop-butyl, methomyl, thiram, acetochlor, and propiconazole). These replicate data, coupled with internal replicates designed within the blinded ToxCast chemical library, provided additional data to evaluate interindividual differences between hepatocyte preparations and their potential impact on chemical profiles.Cell morphology and integrity were evaluated using phase-contrast microscopy as an indicator of hepatocyte cell health (Tyson & Green, 1987). Cultures for each treatment group (i.e., media, vehicle [0.2% DMSO], positive control inducers [multiple concentrations], and the ToxCast chemicals [multiple concentrations]) were observed and cell morphology was assessed relative to vehicle control cultures at each harvest time point (0, 6, 24, or 48 h). […] Images were evaluated at the conclusion of the study to assess changes in cell integrity and account for the effects of chemical exposure on uncharacteristic changes in concentration-dependent gene expression profiles. The results from these determinations of apparent cytotoxicity were annotated (yes/no) alongside the corresponding qNPA data for reference.At the conclusion of each treatment period, hepatocyte cultures (96-well) were washed with 1 volume of HBSS, lysed by addition of 25 ul ArrayPlate lysis buffer (HTG, Tucson, AZ), and 70 ul/well of Denaturation Oil, denatured by incubation at 95C for 10 min, and frozen at approximately -70C until analysis by nuclease protection assay (qNPA) (Roberts et al., 2007). For qNPA analysis, cell lysates were thawed at 50C for approximately 30 min, qNPA probes were added, and samples were incubated at 95C for 10 min to begin the detection process by denaturing the target RNA, dissociating the duplexes and secondary structure hybridization. At the conclusion of the hybridization period, S1 nuclease reagent was added to each sample to digest all nonprotected nucleotides at 50C for 60-90 min. […]

Compound | AC50 | outcome
CCCCC(O)(Cn1cncn1)c1ccc(Cl)cc1Cl (stereo not given) | 31.9 µM (active) | 
CCOc1nc(F)cc2nc(S(=O)(=O)Nc3c(Cl)cccc3Cl)nn12 |  | inactive
Clc1nc(Cl)nc(Nc2ccccc2Cl)n1 |  | inactive
CSC(=O)c1c(C(F)F)nc(C(F)(F)F)c(C(=O)SC)c1CC(C)C |  | inactive
N#Cc1c(Cl)cccc1Cl |  | inactive
CCCN(CC)CC1COC2(CCC(C(C)(C)C)CC2)O1 (stereo not given) |  | inactive
CC1(C)C(C(=O)OC(C#N)c2cccc(Oc3ccccc3)c2)C1(C)C (stereo not given) |  | inactive
COC(=O)NS(=O)(=O)c1ccc(N)cc1 |  | inactive
CCCC(=NOCC)C1=C(O)CC(CC(C)SCC)CC1=O (stereo not given) |  | inactive
C=C(C)CN(CC)c1c([N+](=O)[O-])cc(C(F)(F)F)cc1[N+](=O)[O-] |  | inactive
CCCCOCN(C(=O)CCl)c1c(CC)cccc1CC |  | inactive
CS(=O)(=O)c1cc(C(F)(F)F)ccc1C(=O)c1cnoc1C1CC1 |  | inactive
COCC(C)N(C(=O)CCl)c1c(C)csc1C (stereo not given) |  | inactive
CC(C)Oc1cccc(NC(=O)c2ccccc2C(F)(F)F)c1 |  | inactive
CC1(C)C(C=C(Cl)Cl)C1C(=O)OC(C#N)c1cccc(Oc2ccccc2)c1 (stereo not given) |  | inactive
O=P(O)(O)CCCl |  | inactive
CCNC(=O)NC(=O)C(C#N)=NOC |  | inactive
CC(C)C1(C)N=C(c2ncccc2C(=O)O)NC1=O (stereo not given) |  | inactive
CCSC(=O)N1CCCCCC1 |  | inactive
COC(=O)N(C(=O)N1CO[C@@]2(C(=O)OC)Cc3cc(Cl)ccc3C2=N1)c1ccc(OC(F)(F)F)cc1 |  | inactive

Compound | AC50 | outcome
COc1ccc(-c2ccccc2)cc1NNC(=O)OC(C)C |  | inactive
COP(=S)(OC)Oc1ccc([N+](=O)[O-])c(C)c1 |  | inactive
C=CCOC(=O)C(C)(C)OC(=O)c1cc(-n2c(=O)cc(C(F)(F)F)n(C)c2=O)ccc1Cl |  | inactive
O=C(O)c1c(Cl)ccc2cc(Cl)cnc12 |  | inactive
CC1(C)CON(Cc2ccccc2Cl)C1=O |  | inactive
Nc1c(Cl)c(Cl)nc(C(=O)O)c1Cl |  | inactive
CC(C)N1C(=O)N(c2ccccc2)CSC1=NC(C)(C)C |  | inactive
CO/N=C(/C1=NOCCO1)c1ccccc1Oc1ncnc(Oc2ccccc2Cl)c1F |  | inactive
Cn1c(-c2ccccc2)cc(-c2ccccc2)[n+]1C |  | inactive
O=C1C2CC=CCC2C(=O)N1SC(Cl)(Cl)Cl (stereo not given) |  | inactive
CNC(=O)Oc1cccc2ccccc12 |  | inactive
Cc1c(COC(=O)[C@@H]2[C@H](/C=C(\Cl)C(F)(F)F)C2(C)C)cccc1-c1ccccc1 | 29.9 µM (active) | 
COP(=S)(OC)SCn1nnc2ccccc2c1=O |  | inactive
O=c1n(Cl)c(=O)n(Cl)c(=O)n1Cl |  | inactive
CC(C)N1C(=O)c2ccccc2NS1(=O)=O |  | inactive
CN=C=S |  | inactive
CCOP(=S)(OCC)Oc1nc(Cl)n(C(C)C)n1 |  | inactive
Nc1cnn(-c2ccccc2)c(=O)c1Cl |  | inactive
CCNP(=S)(OC)O/C(C)=C/C(=O)OC(C)C (stereo not given) |  | inactive
CCOc1cc(C(C)(C)C)ccc1C1COC(c2c(F)cccc2F)=N1 (stereo not given) |  | inactive
